HT1080 IDH1KD tx = kills HT-1080 cells with IDH1 knockdown | actives 2% (n = 360,000) | AID 686971 | HT-1080 IDH1 knockdown viability, ATP luminescence, 48 h | Potency, µM (highest dose often 46.1 µM), usual class: cytotoxic
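IDH1KD HT-1080 cells, 750/well, RPMI + 5% FBS; compound pinned after 2 h settling; 48 h, 37 °C; CellTiter-Glo luminescence; % activity normalised to DMSO and no-cell wells; curves fitted, classed by r2 and efficacy.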
KB-V1 MDR tox = kills drug-selected multidrug resistant KB-V1 cells. KB-V1 MDR cells viability, CellTiter-Glo, 72 h. Potency, µM (titrated, usually from 46.1 µM), most hits filed as cytotoxic. actives 3.4% (n = 400,000). AID 1347076; also: nearly all actives have a fitted effect of over 60% in size
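Cytotoxicity toward P-gp-expressing KB-V1 cells was determined as loss of CellTiter-Glo luminescence after 72 h at 37 degrees C. Compounds were tested in quantitative HTS format across a concentration range, with curves fitted to normalized data.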
TGFb SMAD3 inh = blocks TGF-b signaling; HepG2 CAGA-GFP TGF-b/SMAD3 reporter, GFP fluorescence, 18 h; TGF-beta stimulated, 500 pg/mL final; Potency, µM (doses to about 46.1 µM), usual class: inhibitors; actives 1.2% (n = 410,000); also: nearly all actives have a fitted effect of over 65% in size
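Using HEPG2 CAGA-GFP reporter cells at 1000 cells/well, we pinned test compounds, stimulated with recombinant TGF-beta (500 pg/mL final) and measured total well GFP after 18 h.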
HT1080NT lethal = kills 2HG-producing HT-1080-NT fibrosarcoma cells; Potency, µM (top dose mostly 46.1 µM), usual class: cytotoxic; HT-1080-NT fibrosarcoma viability, CellTiter-Glo ATP luminescence, 48 h; actives 1.6% (n = 360,000);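 also: NT is the 2HG producing partner of a matched IDH1 knockdown line; nearly all actives have a fitted effect of over 55% in size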
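HT-1080-NT fibrosarcoma cells (2HG-overproducing), 750 cells/well in RPMI with 5% FBS, dosed after 2 h and incubated 48 h at 37C. CellTiter-Glo luminescence normalized to DMSO and no-cell wells; concentration-response curves fitted and classed.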
HepG2 tox-1 = kills HepG2 cells in TGF-b inhibitor counter-screen; HepG2 CAGA-GFP viability, ATP luminescence, 18 h; Potency, µM (highest dose often 46.1 µM), actives largely listed as cytotoxic; actives 0.76% (n = 410,000); AID 588856
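HepG2 CAGA-GFP cells (1000/well, DMEM with 1% FBS) received compound, then TGF-beta at 500 pg/mL final, and were incubated 18 hours at 37 degrees C. Viability was read by CellTiter-Glo luminescence. Media-only wells were set as complete cell-killing and DMSO as no toxicity.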
KB-3-1 cytotox = KB-3-1 parental cell cytotoxicity. actives 1.4% (n = 400,000). Potency, µM (series often up to 46.1 µM), actives largely listed as cytotoxic. KB-3-1 viability, CellTiter-Glo ATP luminescence, 72 h; also: nearly all actives have a fitted effect of over 60% in size
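Cells are dispensed, compounds pinned in, plates held at 37 °C for 72 h, then CellTiter-Glo is added and luminescence read after 10 minutes. Cell line: parental KB-3-1 in phenol-red-free DMEM, 10% FBS.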
TGFb CAGA inh = TGF-b pathway inhibition, cherry-pick retest; HepG2 CAGA-GFP TGF-b reporter, GFP fluorescence, 18 h; cells stimulated with TGF-beta, 500 pg/mL; Potency, µM (titrated, usually from 46.1 µM), hits mostly inhibitors; actives 63% (n = 1,600); shares compounds with TGFb SMAD3 inh; also: nearly all actives have a fitted effect of over 65% in size
HepG2 tox-2 = counter-screen for TGF-b inhibitors: cytotoxicity in HepG2 cells | shares compounds with TGFb SMAD3 inh | Potency, µM (highest dose often 46.1 µM), most hits filed as inhibitors | HepG2 CAGA-GFP viability, ATP luminescence, 18 h; cells stimulated with TGF-beta, 500 pg/mL | actives 27% (n = 1,600) | AID 720535; also: nearly all actives have a fitted effect of over 70% in size
CCL64 TGFb inh = blocks TGF-b signaling in CCL64 reporter cells; shares compounds with TGFb SMAD3 inh; CCL64 CAGA-GFP reporter, TGF-b stimulated, GFP fluorescence, 18 h; Potency, µM (highest dose often 46.1 µM), hits mostly inhibitors; actives 41% (n = 1,600); AID 720536; also: nearly all actives have a fitted effect of over 65% in size
TGFb COP inh = validation of TGF-b inhibitors in HepG2 COP promoter reporter. shares compounds with TGFb SMAD3 inh. HepG2 COP-GFP TGF-b reporter, GFP fluorescence, 18 h; cells stimulated by added recombinant TGF-beta. Potency, µM (highest dose often 46.1 µM), most hits filed as inhibitors. actives 3% (n = 1,600); also: nearly all actives have a fitted effect of over 70% in size
Of the large screens only hits and unclear results are named; the others gave an inactive call (follow-up assays come after a bar, where shown). Compounds with a hit are over-represented: about 6.6% of the library has one in this group of screens. Calls follow the shape of the dose curve; as a rule, active = well fitted curve in the direction sought with a large enough effect; inconclusive = small, poorly fitted or top-dose-only effect, or another doubt; inactive = no such curve, though single readings can be large; an effect the other way counts as inactive or inconclusive.

Cc1ccc(S(=O)(=O)N2CC=C(c3ccc(F)cc3)CC2)cc1	KB-V1 MDR tox inconclusive, TGFb SMAD3 inh 3.16µM | TGFb CAGA inh inconclusive | HepG2 tox-2 inactive | CCL64 TGFb inh inactive | TGFb COP inh inactive
CC(C)c1cc(C(=O)NCc2ccccc2)no1	none (no result: HT1080 IDH1KD tx, HT1080NT lethal)
CC[C@]12c3[nH]c4cc(-c5ccco5)ccc4c3CCN1C(=O)[C@@H](CC(=O)NC/C=C(\C)CCC=C(C)C)C[C@@H]2C(=O)N1CCN(C(=O)c2ccco2)CC1	HT1080 IDH1KD tx inconclusive, KB-V1 MDR tox inconclusive, TGFb SMAD3 inh 10µM, KB-3-1 cytotox inconclusive | TGFb CAGA inh 10µM | HepG2 tox-2 inactive | CCL64 TGFb inh 13µM | TGFb COP inh inactive
O=C(/C=C/c1ccccc1)CCN1CCOCC1	HT1080 IDH1KD tx 18.4µM, KB-V1 MDR tox inconclusive, TGFb SMAD3 inh 7.08µM, HT1080NT lethal inconclusive, HepG2 tox-1 10µM, KB-3-1 cytotox inconclusive | TGFb CAGA inh 2.59µM | HepG2 tox-2 7.31µM | CCL64 TGFb inh 10.3µM | TGFb COP inh inconclusive
CC[C@]12c3[nH]c4ccc(Cl)cc4c3CCN1C(=O)[C@@H](CC(=O)NC/C=C(\C)CCC=C(C)C)C[C@@H]2C(=O)N1CCN(C(=O)C2CC2)CC1	HT1080 IDH1KD tx 21µM, KB-V1 MDR tox inconclusive, TGFb SMAD3 inh 10µM, HT1080NT lethal inconclusive, KB-3-1 cytotox inconclusive | TGFb CAGA inh inconclusive | HepG2 tox-2 inconclusive | CCL64 TGFb inh 21µM | TGFb COP inh inactive
COc1ccc(C(=O)CCc2ccc(OC)c(OC)c2)cc1	KB-3-1 cytotox inconclusive
Cc1cc(C(C)(C)C)oc1C(=O)N(CC(=O)NC1CCCC1)Cc1ccccc1	KB-V1 MDR tox inconclusive
CC(=O)Nc1ccc(NC2=C/C(=N/S(=O)(=O)c3cccs3)c3ccccc3C2=O)cc1	HT1080 IDH1KD tx 9.2µM, TGFb SMAD3 inh 5.01µM, HT1080NT lethal 16.4µM, HepG2 tox-1 6.31µM, KB-3-1 cytotox 20.6µM | TGFb CAGA inh 2.59µM | HepG2 tox-2 3.26µM | CCL64 TGFb inh 9.2µM | TGFb COP inh 5.17µM
COc1ccccc1CNS(=O)(=O)c1cc(Br)cc2c1N(C(=O)C1CC1)CC2	none (no result: HT1080 IDH1KD tx, HT1080NT lethal)
Cc1cccn2c(=O)c(C(=O)NC(C)c3ccccc3)c(O)nc12 (stereo not drawn)	KB-V1 MDR tox inconclusive (no result: HT1080 IDH1KD tx, HT1080NT lethal)
CC[C@]12c3[nH]c4cc(-c5ccco5)ccc4c3CCN1C(=O)[C@@H](CC(=O)NCc1cccc(C(F)(F)F)c1)C[C@@H]2C(=O)N1CCN(C(=O)c2ccco2)CC1	TGFb SMAD3 inh 11µM, KB-3-1 cytotox inconclusive | TGFb CAGA inh 4.1µM | HepG2 tox-2 inactive | CCL64 TGFb inh inconclusive | TGFb COP inh inactive
Oc1c(C(c2ccccc2)N2CCOCC2)sc2nc(-c3ccco3)nn12 (stereo not drawn)	none (no result: HT1080 IDH1KD tx, KB-V1 MDR tox, HT1080NT lethal, KB-3-1 cytotox)

Compound activity as filed in PubChem BioAssay.
